Compound activity from PubChem BioAssay.
cardiac RTF act – cardiac RTF calcium sensitization | activation, % at 7.2 µM | IANBD-labeled TnC RTF fluorescence at EC20 calcium; 0% EC20 calcium, 100% full calcium | 0.24% of 340,000 active | P19429+P45379;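 active = activation above the mean over all tested compounds plus 3 SD, cut at about 30% in these data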;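 also: rise in fluorescence read as greater calcium sensitivity of cardiac thin filaments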
TMEM16A inh – inhibitors of mouse TMEM16A calcium-activated chloride channel; Q8BHY3; 1.2% of 310,000 active; HEK293 TMEM16A/YFP iodide influx fluorescence, ionomycin; normalized B-score (activity score, 25-100; higher = stronger inhibition) at 10 µM; AID 588511;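 active = ratio plate-corrected score three or more library SD toward inhibition, starting fluorescence score within five deviations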;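 also: score derived from kinetic fluorescence span divided by baseline fluorescence per well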
Target sequence (Q8BHY3 whole entry, looked up): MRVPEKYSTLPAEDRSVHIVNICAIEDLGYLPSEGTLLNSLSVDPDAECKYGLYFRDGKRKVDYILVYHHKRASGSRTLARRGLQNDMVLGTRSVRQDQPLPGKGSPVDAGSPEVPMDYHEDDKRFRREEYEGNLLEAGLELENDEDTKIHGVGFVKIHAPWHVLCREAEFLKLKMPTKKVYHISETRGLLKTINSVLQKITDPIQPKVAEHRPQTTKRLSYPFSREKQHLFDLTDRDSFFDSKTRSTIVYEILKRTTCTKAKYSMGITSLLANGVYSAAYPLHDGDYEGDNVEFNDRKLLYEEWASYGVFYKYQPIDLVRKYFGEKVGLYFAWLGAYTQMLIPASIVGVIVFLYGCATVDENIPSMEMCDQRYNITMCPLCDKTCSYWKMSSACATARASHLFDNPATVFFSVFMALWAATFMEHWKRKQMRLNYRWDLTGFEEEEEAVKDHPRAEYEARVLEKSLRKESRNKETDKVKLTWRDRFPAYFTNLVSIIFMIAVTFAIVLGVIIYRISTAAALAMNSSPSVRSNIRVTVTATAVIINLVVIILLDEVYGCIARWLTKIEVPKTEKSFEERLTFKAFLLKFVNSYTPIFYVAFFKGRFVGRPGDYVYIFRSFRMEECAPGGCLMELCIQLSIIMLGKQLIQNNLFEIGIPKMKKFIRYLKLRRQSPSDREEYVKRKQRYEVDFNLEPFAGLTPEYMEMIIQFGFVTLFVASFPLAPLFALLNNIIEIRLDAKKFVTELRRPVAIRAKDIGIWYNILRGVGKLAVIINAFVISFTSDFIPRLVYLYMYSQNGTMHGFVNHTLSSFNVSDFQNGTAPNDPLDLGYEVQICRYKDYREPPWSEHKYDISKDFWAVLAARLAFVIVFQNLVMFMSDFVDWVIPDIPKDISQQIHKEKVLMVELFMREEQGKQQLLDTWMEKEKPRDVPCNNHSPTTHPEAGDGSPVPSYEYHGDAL
CRFBP-R2 agonist – CRF-BP/CRF-R2 complex agonism | activation, % at 13.2 µM | HEK293 CRF-R2/CRF-BP, calcium dye fluorescence (FLIPR); percent of saturating CRF peptide response | 0.46% of 350,000 active;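 active = activation of at least 50%, plus an integration ratio under a set limit after plate pattern correction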
TMEM16A act – activators or potentiators of mouse TMEM16A chloride channel; Q8BHY3; HEK293 TMEM16A/YFP-H148Q/I152L, iodide quench fluorescence; active compounds read low; B-score at 10 µM; 0.3% of 340,000 active;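 active = fluorescence-ratio B-score plate-corrected deviation score at least 3 library SD below zero, with starting fluorescence score within 5 deviations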;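 also: channel opened by trigger with iodide after compound preincubation; score built on the fluorescence ratio of max minus min over baseline; more negative score means more quench and so TMEM16A activation or potentiation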
Cardiac RTF inh – cardiac RTF calcium desensitization; P19429+P45379; IANBD-labeled cardiac RTF, Ca2+ fluorescence; inhibition, % at 7.15 µM; 0.12% of 340,000 active; AID 493244;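 active = inhibition above the mean inhibition of all tested compounds plus 3 SD, cut at about 17% in these data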;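 also: assay run at fixed EC70 calcium of 1.6 mM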
CRFR2-BP antag – CRF-BP/CRF-R2 complex antagonism | HEK293 CRF-R2/CRF-BP, CRF-induced calcium fluorescence | inhibition, % at 11.8 µM | 0.59% of 350,000 active | AID 588475;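 active = inhibition of the ligand-induced calcium signal above about 50% at the single tested concentration, limit read from the data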
Numbers stand for hits; – = inactive; · = no result shown; + = active, no number. A selection: hits, their analogues and other compounds. The true share with any hit is near 2.4%.

SMILES	cardiac RTF act	TMEM16A inh	CRFBP-R2 agonist	TMEM16A act	Cardiac RTF inh	CRFR2-BP antag
Cc1c(C(=O)NCc2cccnc2)sc2nc(-c3ccc(F)cc3)cn12	–	–	–	-22	–	–
O=[N+]([O-])c1ccccc1C=NNC(=S)NN=Cc1ccccc1[N+](=O)[O-]	–	·	–	–	–	57
Cc1ccc2c(c1)S/C(=C\c1cccc[n+]1C)N2CCO	–	–	–	–	–	–
Cc1cc(Cn2nnc(-c3ccc(Br)cc3)n2)cc(C)c1O	–	·	–	–	–	–
Cc1c2cnn(CC(=O)NCCCN3CCCCC3C)c(=O)c2c(C)n1Cc1ccccc1 (stereo not drawn)	–	–	–	–	–	–
O=C(CCCCn1c(=O)c2ccccc2n(CC(=O)Nc2ccc(F)cc2)c1=O)NCc1ccco1	–	–	–	–	–	–
O=c1[nH]c2cc(Cl)ccc2c(O)c1-c1cccc(Oc2ccccc2)c1	–	–	–	–	–	–
COc1ccc(CN2CCCCC2C)cc1C (stereo not drawn)	–	–	162	–	–	60
N/C(=N\OC(=O)COc1ccc(Cl)cc1Br)c1ccncc1	–	·	–	-39	–	–
O=C(NCc1cccc(F)c1)c1cccc2c1C(=O)c1ccc(N3CCC(Cc4ccccc4)CC3)cc1S2(=O)=O	178	·	75	–	–	–
COC(=O)N/N=C(\C)c1cccs1	–	–	–	–	–	112.4
NNC(=O)CN1CCN(c2ncc(C(F)(F)F)cc2Cl)CC1	–	–	–	–	–	–
Cc1ccc(-c2cc(-c3ccccc3Cl)[nH]n2)c(O)c1	–	–	–	–	–	–
COc1cccc(NC(=O)CSc2ccc3nnc(-c4ccccn4)n3n2)c1	–	–	–	–	–	–
Cc1ccc(CS(=O)(=O)CCC(=O)NCc2ccccc2Cl)cc1	–	–	–	–	–	–
CC(C)N(C(=O)C[n+]1ccsc1N)c1ccccc1	–	–	–	–	–	59.3
O=C(NNC(=S)NC(=O)c1ccc(Br)cc1)c1cccc([N+](=O)[O-])c1	–	–	–	–	–	–
COc1ccccc1N1CCN(C(=O)/C=C/c2cccs2)CC1	–	–	–	–	–	80
COc1ccc(C(=O)NNC(=S)NC(=O)c2ccc(F)cc2)cc1Br	·	–	77	–	·	–
CCCOc1nc2c(c(=O)n(C)c(=O)n2C)n1Cc1cccc2ccccc12	–	100	–	–	–	–
C=CCNC(=S)NNC(=O)c1ccc(OCC)cc1	–	–	–	–	–	109
Clc1ccc(-c2nnc(SCc3nc(-c4ccccc4)no3)o2)cc1	–	–	–	-4.7	–	–
COC(=O)Cc1ccc(NC(=O)c2ccc(C(C)(C)C)cc2)cc1	–	100	–	–	–	–
Cc1ccc(S(=O)(=O)NCc2nnnn2-c2ccc(F)cc2)cc1	·	·	–	·	·	–
Cc1cc2nc3c(=O)n(C4CCCCC4)c(=O)[nH]c3nc2cc1N	565.8	·	–	–	–	–
SMILES	cardiac RTF act	TMEM16A inh	CRFBP-R2 agonist	TMEM16A act	Cardiac RTF inh	CRFR2-BP antag
O=C(Nc1nc(-c2cccs2)cs1)c1ccc(Cl)cc1	–	–	–	–	–	–
Cc1ccc(S(=O)(=O)N[C@H](C(=O)OCC(=O)N2N=C(c3ccc(Cl)cc3)CC2c2ccco2)C(C)C)cc1 (stereo partly drawn)	–	–	58	–	–	–
Cn1c(=O)[nH]c(=O)c2c1nc(N1CCOCC1)n2CC(=O)c1ccccc1	–	–	–	–	–	–
O=C(NCc1cc(C(F)(F)F)ccc1Cl)c1cccc2c1C(=O)c1ccc(N3CCCCC3)cc1S2(=O)=O	–	·	53	–	–	–
CCCCn1cnc2c(c(-c3ccccc3)c(-c3ccccc3)n2Cc2ccco2)c1=N	·	100	–	–	·	–
COc1ccccc1CNC(=O)CSCc1cnn(-c2ccccc2)c1-n1cccc1	–	–	–	–	–	–
COc1cc([C@@H]2[C@H]3CNCC=C3C(C#N)=C(N)C2(C#N)C#N)ccc1OC(C)C	–	–	–	–	–	–
Nc1cccc2c1C(=O)N(CCOc1ccccc1F)C2=O	–	–	–	–	–	–
COc1cc(CNC(C)C)c(Br)cc1OC1CCCC1	–	–	–	–	–	–
COC(=O)c1cccc(N(C(=O)c2cnccn2)C(C(=O)NC2CCCCC2)c2cn(C)nc2C)c1 (stereo not drawn)	–	–	–	–	–	–
COc1cccc(C(=O)COc2ccc(NC(=O)c3ccccc3)cc2)c1	–	·	–	–	–	–
CS(=O)(=O)N1CCc2cc(-c3csc(NC(=O)Cc4ccccc4)n3)ccc21	–	25	–	–	–	–
Cc1cc(C)c(S(=O)(=O)NCC(c2ccco2)N2CCc3ccccc3C2)c(C)c1 (stereo not drawn)	–	–	–	–	–	–
CC(C)CCn1nnnc1C(C(C)C)N1CCC(C(N)=O)CC1 (stereo not drawn)	–	100	–	–	–	–
N#C/C(=C(/O)c1ccc(F)cc1)c1nc2ccccc2s1	–	25	–	–	–	–
COc1cccc(CNn2cnnc2)c1OCc1ccccc1F	–	–	–	–	–	–
CCN1/C(=C\c2ccc3cc(C)ccc3[n+]2CC)Sc2cc(C)c(C)cc21	58	·	114	–	–	–
Cc1cc(NC(=O)C(C)C)ncc1NC(=O)c1ccco1	–	–	·	–	–	·
CN1C(=O)NC(c2ccccc2)C2=C1CN(CCc1ccccc1)C2=O (stereo not drawn)	–	–	–	–	–	124.8
CCN(CC)S(=O)(=O)c1ccc(C(=O)OCCN2C(=O)c3cccc4c(N5CCOCC5)ccc(c34)C2=O)cc1	–	–	184.5	–	–	–
O=C(CCSc1ccc(Br)cc1)Nc1cccnc1	–	–	–	–	–	110
N/C(=N\OC(=O)c1cc(Cl)ccc1Cl)c1ccncc1	–	–	–	-10	–	–
CC[C@H](C)/C=C/C1=CC2=C(Cl)C(=O)[C@@]3(C)OC(=O)C(C(=O)[C@H](C)[C@@H](C)O)=C3C2=CO1	–	25	–	–	–	–
O=C1CSC(c2ccccc2[N+](=O)[O-])N1CCc1ccccc1 (stereo not drawn)	–	–	–	–	–	–
O=C(NNS(=O)(=O)c1ccc(F)cc1)c1ccccc1F	–	–	–	–	–	–
CSc1cccc(NS(=O)(=O)c2ccc3c(c2)CCN3C(C)=O)c1	–	25	–	–	–	–
